Pf growth 48h: Primary qHTS for delayed death inhibitors of the malarial parasite plastid, 48 hour incubation; P. falciparum luciferase growth in erythrocytes, 48 h; Potency, µM (series often up to 28.7 µM), for the others: at the highest dose activity change, negative = inhibition, actives largely listed as inhibitors; actives 5.9% (n = 310,000); note: potency is the fitted concentration of half-maximal effect; % is set by controls: 0 for no effect and ±100 for the full control effect
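Growth was read as firefly luciferase luminescence after a 48 h, 37 C, 5% CO2 exposure of compounds to reporter-bearing P. falciparum cultures (0.1% parasitemia, 2% hematocrit final) in Albumax-supplemented RPMI 1640.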
HCMV antiviral: qHTS Assay for inhibitors of the human cytomegalovirus (HCMV); HFF cells, HCMV-luciferase reporter, 72 h; stronger effect = lower value; actives 4.5% (n = 410,000); AID 1259415, 2018; activity change, negative = inhibition, % at 57.5 µM; in the data active = activity change below about -60%; inconclusive = no clear call, values can overlap the other calls; inactive = above about -39%; note: % is set by controls: 0 for no effect and ±100 for the full control effect
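Steps: HFFs plated, 16 h 37C; compounds added; HCMV-luciferase added to MOI 1 PFU/cell; 72 h 37C; OneGlo reagent, 5 min room temperature; luminescence read, normalized to controls.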
Sm TGR inh: qHTS Assay for the Inhibitors of Schistosoma Mansoni Peroxiredoxins. AID 485364, 2010. Schistosoma mansoni thioredoxin glutathione reductase (TGR), Q962Y6. purified TGR, DTNB reduction, TNB absorbance 405 nm. actives 3% (n = 360,000). Potency, µM (doses to about 114 µM), inactives show at the top dose activity change, negative = inhibition, actives largely listed as inhibitors; note: potency is the fitted concentration of half-maximal effect; % is set by controls: 0 for no effect and ±100 for the full control effect; nearly all actives have a fitted effect of over 60% in size
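First, TGR (20 nM dispensed) and NADPH were mixed with compound. Second, a 15 min room-temperature incubation followed. Third, further NADPH and then DTNB were added to start the reaction. Finally, TNB absorbance was monitored kinetically.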
SARS PLP yeast: qHTS of Yeast-based Assay for SARS-CoV PLP; S. cerevisiae expressing SARS-CoV PLpro, growth rescue; Potency, µM (top dose mostly 32.9 µM), for the others: at the top dose activity, positive = growth rescue, hits mostly activators; actives 0.19% (n = 330,000); AID 485353, 2010; calls by dose curve; note: potency is the fitted concentration of half-maximal effect; 0% is about no effect; nearly all actives have a fitted effect of over 55% in size
Pf growth 96h: Primary qHTS for delayed death inhibitors of the malarial parasite plastid, 96 hour incubation. P. falciparum luciferase reporter growth, 96 h. Potency, µM (top dose mostly 28.7 µM), without a hit: at the highest dose activity change, negative = inhibition, hits mostly inhibitors. actives 6.9% (n = 320,000). AID 504834, 2011; note: potency is the fitted concentration of half-maximal effect; % is set by controls: 0 for no effect and ±100 for the full control effect
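Readout is luminescence from an integrated firefly luciferase in P. falciparum. Red cells, 2% hematocrit and 0.05% parasitemia final, were cultured with compound through two parasite generations (96 hours) at 37 C, 5% CO2.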
HCV inh: qHTS Assay for Inhibitors of Hepatitis C Virus (HCV) | Huh7.5.1 HCVcc-Cre infection, luciferase reporter, 44 h | Potency, µM (titrated, usually from 41.8 µM), inactives show top-dose activity change, negative = inhibition, usual class: inhibitors | actives 3.4% (n = 340,000) | AID 651820, 2012; note: potency is the fitted concentration of half-maximal effect; % is set by controls: 0 for no effect and ±100 for the full control effect
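Reporter virus HCVcc-Cre (~0.5 moi) infects cells exposed to compound; seeding density 1,000 cells/well with 4 h settling beforehand. Luminescence, 15 sec read, taken 44 h post-infection following a 15 min RT substrate incubation.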
Active calls of the source: *; i = inactive; ? = inconclusive; / = no result shown; [ ] = another dose, or the depositor's remark. Shown are actives, neighbours in structure and some others; about 15% of the full set was active somewhere. Unless noted, calls come from the whole dose curve; as a rule, active = well fitted curve in the direction sought with a large enough effect; inconclusive = small, poorly fitted or top-dose-only effect, or another doubt; inactive = no such curve, though single readings can be large; an effect the other way counts as inactive or inconclusive.

SMILES	Pf growth 48h	HCMV antiviral	Sm TGR inh	SARS PLP yeast	Pf growth 96h	HCV inh
C[C@@H]1CN([C@@H](C)CO)C(=O)c2cc(NC(=O)C3CC3)ccc2O[C@@H]1CN(C)C(=O)NC1CCCCC1	/	36	/	6%	/	2%
Cc1cc(OCC(=O)OCC(=O)N2CCCc3ccccc32)ccc1Cl	/	-6	/	/	/	/
COc1ccc(-c2csc(NC(=O)COC(=O)Cc3ccccc3)n2)cc1OC	13%	/	-8%	2%	54%	-11%
COc1cccc(CCNC(=O)C2CCC(=O)N(Cc3cccc(OC)c3)C2)c1 (stereo unspecified)	10%	6	4%	-2%	51%	-4%
COc1ccc(C(C)=O)cc1CSc1nnc(-c2ccncc2)n1C	6%	-3	-5%	1%	?	12%
COc1ccc(CCNC(=O)CCSc2nc(-c3ccco3)cc(C(F)(F)F)n2)cc1	?	?	-4%	6%	-27%	?
COC(=O)c1ccc(-c2nc(O)c(C)s2)cc1	10%	-65*	/	-1%	18%	15%
COC(=O)c1ccccc1NC(=S)N(Cc1ccc2c(c1)OCO2)Cc1cc2cc(C)ccc2[nH]c1=O	?	?	0%	6%	5%	?
Cc1ccc(CC(=O)Nc2nc3c(s2)CCCC3)cc1	49%	-73*	-16%	1%	/	-25%
CSCCC(C(=O)Nc1c(C)cccc1C)n1c(-c2cc(C)cs2)nc2ccccc21 (stereo unspecified)	/	81	/	/	/	/
Cc1ccc(CS(=O)(=O)Cc2ccc(C(=O)NCc3ccccn3)o2)cc1	?	-1	40µM*	-3%	-40%	7%
COc1c(OC(C)=O)ccc(/C=C/c2ccc3cccc(OCc4ccccc4)c3n2)c1[N+](=O)[O-]	1.9µM*	12	-3%	14%	?	7.1µM*
O=C(c1ccco1)N1CCN(c2ncnc3scc(-c4cccs4)c23)CC1	12µM*	?	-20%	-10%	?	?
Cc1noc(NS(=O)(=O)c2ccc(NC(=O)C(C)C)cc2)c1C	11%	4	25µM*	3%	-25%	8%
Cc1c(Cl)cccc1NC(=O)Nc1ccc(C(N)=O)cc1	-12%	71	-3%	0%	5%	6%
Cc1ccc(S(=O)(=O)N2CCCC2C(=O)OCc2ccco2)cc1 (stereo unspecified)	7%	/	4.5µM*	7%	16%	4%
Cc1ccc(Cc2c(-c3ccc(F)cc3)nc3ccc(Cl)cn23)cc1	/	14	/	/	/	/
Cc1nc(-c2ccc(C(=O)Nc3cccc(F)c3)cc2)cs1	176%	24	3%	-7%	-6%	3.5µM*
OC(COc1ccccc1)CN1CCOCC1 (stereo unspecified)	-15%	-30	-21%	5%	12µM*	?
N#Cc1ccc(NC(=O)c2ccc3c(c2)nnn3C2CCCC2)cc1	/	-9	4.5µM*	/	/	/
COc1ccc(S(=O)(=O)NCCc2ccco2)cc1OC	7%	10	-31%	3%	298%	20%
O=c1cc2c(nn1Cc1cccc([N+](=O)[O-])c1)-c1ccccc1CC2	-14%	-18	12%	-2%	?	13µM*
COc1cc(C2c3c(n[nH]c3C)C(=O)N2c2ccc(Br)cc2)ccc1O (stereo unspecified)	36%	10	4.5µM*	2%	-5%[5.75 µM]	?
COCCCN(C(=O)CCOc1ccc(C)cc1)c1c(N)n(Cc2ccccc2)c(=O)[nH]c1=O	-7%	-8	-4%	-1%	2%	7%[8.37 µM]
COc1ccc(-c2noc(CN(C(=O)Cc3ccc(C)cc3)C(C)C)n2)cc1	/	-17	8%	/	/	/
SMILES	Pf growth 48h	HCMV antiviral	Sm TGR inh	SARS PLP yeast	Pf growth 96h	HCV inh
CCCCCc1cc(=O)oc2c(C(CCN3CCCC(C)C3)c3ccc(N(C)C)cc3)c(OC)cc(OC)c12 (stereo unspecified)	?	/	-33%	-6%	8.3µM*	-15%
COCCCNC(=S)N1CCN(c2nc(-c3ccccc3)cs2)CC1	-7%	-67*	3%	-5%	?	13µM*
Cc1csc(NC(=O)CCCC(=O)c2ccccc2)n1	0%	39	25%	-2%	?	4%
Cc1ccc(OCCCCCCN2CCNCC2)c(Br)c1	/	-63*	/	/	/	?
Cc1ccc(NC(=S)C2=C(O)c3ccccc3N(C)S2(=O)=O)cc1	-20%	49	-10%	-14%	-23%	19%
Cc1ccc(NC(=O)CSc2nc3n[nH]c(C)c3c(=N)n2-c2ccccc2C)cc1C	/	-27	13%	/	/	/
COc1ccc(C(=O)NCC(c2cccs2)N2CCc3ccccc32)c(OC)c1 (stereo unspecified)	10µM*	-10	2%	0%	5.2µM*	?
O=C(NCc1ccc(F)cc1)c1ccc(CS(=O)(=O)Cc2ccc(F)cc2)o1	19%	17	-18%	4%	23%	-25%
COc1ccccc1NS(=O)(=O)c1ccc(C(=O)OCC(=O)NCc2ccco2)cc1	-16%	36	40µM*	-1%	3%	18%
Cc1nnc(NC(=O)C(=O)c2cc(C)n(-c3ccc(C)c(C)c3)c2C)s1	/	-8	-3%	/	/	/
COc1cccc(-c2nn3c(-c4cc(C)[nH]n4)nnc3s2)c1	/	-17	-11%	2%	10µM*	1%
O=C(Nc1ccc(Cl)cc1)/C(=C/c1cccc(O)c1)c1nc2ccccc2s1	9.3µM*	-98*	2%	-10%	4.1µM*	13µM*
Cc1ccccc1NS(=O)(=O)c1nnc(NC(=O)c2ccco2)s1	/	18	10%	/	/	/
COc1ccccc1CN1C[C@@H]2C[C@@H](c3cccc(C)c3)N3CCC[C@@]23C1=O	?	-27	1%	9%	10µM*	-8%
CCCCNC(=O)C(=O)NC(C)CCc1ccccc1 (stereo unspecified)	30%	-9	19%	8%	41%	12%
COc1ccc(S(=O)(=O)N2CCN=C2SCc2cccc(C)c2)cc1	?	-75*	1%	-10%	?	2%
O=C(CN1C(=O)/C(=C/c2ccc(F)cc2)SC1=S)NC1CCS(=O)(=O)C1 (stereo unspecified)	51%	?	4%	3%	21%	8%
COCc1c(C(=O)OCC(=O)N2c3ccccc3NC(=O)C2(C)C)oc2ccccc12	?	7	-4%	-13%	12µM*	?
